Measurements as given in PubChem BioAssay (NCI).
About 83,000 compounds went through this panel and 20% of them were active in at least one assay; those are over-represented in the sample as a whole.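 Each cell line was grown in a 96-well plate and treated with one concentration of compound for 48 hours. Values below 10 were considered active.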 The source made the active and inactive calls.

How the values were obtained:
Assay in all cases: NCI-60 one-dose screen, 48 h (100 = growth as untreated, 0 = no growth, -100 = all killed)
SK-MEL-2 melanoma = conditions: 10 µM
EKVX NSCLC = conditions: 10 µM
SN12C renal = conditions: 10 µM
UO-31 renal = conditions: 10 µM
TK-10 renal = conditions: 10 µM
ACHN renal = conditions: 10 µM
CAKI-1 renal = conditions: 10 µM
A498 renal = conditions: 10 µM
CCRF-CEM leukemia = conditions: 10 µM
MOLT-4 leukemia = conditions: 10 µM unless noted
SR leukemia = conditions: 10 µM
RPMI-8226 leukemia = conditions: 10 µM
OVCAR-8 ovarian = conditions: 10 µM
OVCAR-5 ovarian = conditions: 10 µM
OVCAR-4 ovarian = conditions: 10 µM
SK-OV-3 ovarian = conditions: 10 µM
IGROV1 ovarian = conditions: 10 µM
OVCAR-3 ovarian = conditions: 10 µM
NCI/ADR-RES ovarian = conditions: 10 µM

Measured: growth

Cc1cc(C)c(N2C(=O)CC(Sc3ccccc3N)C2=O)c(C)c1 (stereo not drawn)
inactive: SK-MEL-2 melanoma 88.5% | EKVX NSCLC 87.1% | SN12C renal 90.4% | UO-31 renal 55.5% | TK-10 renal 123% | ACHN renal 87.7% | CAKI-1 renal 47.7% | A498 renal 54.2% | CCRF-CEM leukemia 34.9% | MOLT-4 leukemia 76.5% | SR leukemia 23.4% | RPMI-8226 leukemia 66.3% | OVCAR-8 ovarian 91.1% | OVCAR-5 ovarian 118% | OVCAR-4 ovarian 71.4% | SK-OV-3 ovarian 71.6% | IGROV1 ovarian 92% | OVCAR-3 ovarian 71.1% | NCI/ADR-RES ovarian 75%

CN(C)c1ccc(/C=C/c2ccnc3ccccc23)cc1N
inactive: SK-MEL-2 melanoma 67.5% | EKVX NSCLC 52.5% | SN12C renal 70.5% | UO-31 renal 45.5% | TK-10 renal 74.7% | ACHN renal 68.6% | CAKI-1 renal 60.9% | A498 renal 62.8% | CCRF-CEM leukemia 44.3% | MOLT-4 leukemia 54.8% | SR leukemia 41.4% | RPMI-8226 leukemia 37.4% | OVCAR-8 ovarian 75.3% | OVCAR-5 ovarian 91.8% | OVCAR-4 ovarian 58.2% | SK-OV-3 ovarian 72% | IGROV1 ovarian 65.7% | OVCAR-3 ovarian 70.7% | NCI/ADR-RES ovarian 68%

N#CC(=C1C=CC(=NO)C=C1)c1ccccc1
active: ACHN renal 9.06% | CCRF-CEM leukemia 3.4% | SR leukemia -17.5% | RPMI-8226 leukemia -13% | OVCAR-8 ovarian 2.63% | OVCAR-5 ovarian -10.1% | OVCAR-3 ovarian -26.8% | NCI/ADR-RES ovarian -37.2%
inactive: SK-MEL-2 melanoma 41.1% | EKVX NSCLC 55.1% | SN12C renal 10.3% | UO-31 renal 48.4% | TK-10 renal 27.2% | CAKI-1 renal 52.3% | A498 renal 48% | MOLT-4 leukemia 19.2% | OVCAR-4 ovarian 14.4% | SK-OV-3 ovarian 37.8% | IGROV1 ovarian 24.5%

COc1ccc2c(c1)[nH]c1c(/C=C/c3ccccc3)nccc12
inactive: SK-MEL-2 melanoma 89.5% | EKVX NSCLC 62.2% | SN12C renal 78.7% | UO-31 renal 25.7% | TK-10 renal 81.2% | ACHN renal 61.1% | CAKI-1 renal 58.4% | A498 renal 71.2% | CCRF-CEM leukemia 65% | MOLT-4 leukemia 48% | SR leukemia 29.3% | RPMI-8226 leukemia 25.2% | OVCAR-5 ovarian 74.2% | OVCAR-4 ovarian 21.4% | SK-OV-3 ovarian 65.1% | OVCAR-3 ovarian 73.4% | NCI/ADR-RES ovarian 53.4%
active: IGROV1 ovarian -15.7%

O=Nc1ccc(Nc2ccccc2)cc1
inactive: SK-MEL-2 melanoma 109% | EKVX NSCLC 89.2% | SN12C renal 95.6% | UO-31 renal 53.9% | TK-10 renal 116% | ACHN renal 41.5% | CAKI-1 renal 66.1% | A498 renal 87.2% | MOLT-4 leukemia 15% | SR leukemia 28.2% | RPMI-8226 leukemia 27.1% | OVCAR-8 ovarian 66.4% | OVCAR-5 ovarian 103% | OVCAR-4 ovarian 57.3% | SK-OV-3 ovarian 108% | IGROV1 ovarian 102% | OVCAR-3 ovarian 49.4% | NCI/ADR-RES ovarian 87.9%
active: CCRF-CEM leukemia 2.09%

O=c1[nH]cc(/C=N\Nc2ccccc2)c(=O)[nH]1
inactive: SK-MEL-2 melanoma 46.1% | EKVX NSCLC 56.4% | SN12C renal 68.7% | UO-31 renal 26% | TK-10 renal 78% | ACHN renal 40.3% | CAKI-1 renal 41.6% | A498 renal 87.5% | CCRF-CEM leukemia 31.2% | MOLT-4 leukemia 49.6% | SR leukemia 65.1% | RPMI-8226 leukemia 76.5% | OVCAR-8 ovarian 46.7% | OVCAR-5 ovarian 68.4% | OVCAR-4 ovarian 84.4% | SK-OV-3 ovarian 62.2% | IGROV1 ovarian 53.9% | OVCAR-3 ovarian 81.2% | NCI/ADR-RES ovarian 56.4%
